Compound activity deposited in PubChem by National Center for Advancing Translational Sciences (NCATS).
Rows were chosen to be rich in hits. Some 8.8% of all compounds tested hit in one or more screens of this group.
KB-3-1 tox – kills parental KB-3-1 adenocarcinoma cells; 400,000 tested, 1.4% active; Potency, µM (doses to about 46.1 µM), actives largely listed as cytotoxic; KB-3-1 viability, CellTiter-Glo ATP luminescence, 72 h; note: nearly all actives have a fitted effect of over 60% in size
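Viability of parental KB-3-1 cells, measured by CellTiter-Glo luminescence, followed a 72 h incubation at 37 °C with pinned compounds in phenol-red-free DMEM containing 10% FBS.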
HT1080 IDH1KD tx – kills HT-1080 cells with IDH1 knockdown. HT-1080 IDH1 knockdown viability, ATP luminescence, 48 h. Potency, µM (top dose mostly 46.1 µM), most hits filed as cytotoxic. 360,000 tested, 2% active
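% activity derives from luminescence (CellTiter-Glo), normalised to DMSO and no-cell wells. HT-1080-IDH1KD cells, 750/well, had 48 h compound exposure at 37 °C.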
IL1B secr inh – inhibitors of inflammasome signaling (IL-1 beta secretion) | 360,000 tested, 4.7% active | THP-1 LPS/ATP IL-1B secretion, AlphaLISA, 16 h; stronger effect = lower value | activity change, % at 57.5 µM; in the data active = activity change below about -50%; inconclusive = mostly about -30% to -49%
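Secreted IL-1B measured by AlphaLISA bead assay after 16 h compound exposure of THP-1 cells; compounds (final up to 57.5 uM) added 1 h before LPS (250 ng/mL) and ATP (1.25 mM) stimulation; lower signal means less secretion.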
HT1080-NT tox – kills 2HG-producing HT-1080-NT fibrosarcoma cells; 360,000 tested, 1.6% active; HT-1080-NT fibrosarcoma viability, CellTiter-Glo ATP luminescence, 48 h; AID 686970; Potency, µM (top dose mostly 46.1 µM), usual class: cytotoxic;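 note: NT is the 2HG producing partner of a matched IDH1 knockdown line; nearly all actives have a fitted effect of over 55% in size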
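Fibrosarcoma NT cells, 750 per well in 5% FBS RPMI, were exposed to compound for 48 hours. Viability: CellTiter-Glo luminescence.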
KB-V1 cytotox – kills drug-selected multidrug resistant KB-V1 cells; AID 1347076; KB-V1 MDR cells viability, CellTiter-Glo, 72 h; Potency, µM (series often up to 46.1 µM), hits mostly cytotoxic; 400,000 tested, 3.4% active; note: nearly all actives have a fitted effect of over 60% in size
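Cytotoxicity via CellTiter-Glo luminescence after 72 h compound exposure at 37 degrees C. Cells: drug-selected KB-V1 line, DMEM phenol-red free plus 10% FBS. Compounds tested at multiple concentrations; normalized data fitted to concentration-effect curves.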
Large screens that a line does not name were inactive; ! = repeats disagree. Unless noted, calls come from the whole dose curve; as a rule, active = well fitted curve in the direction sought with a large enough effect; inconclusive = small, poorly fitted or top-dose-only effect, or another doubt; inactive = no such curve, though single readings can be large; an effect the other way counts as inactive or inconclusive.

CCOC(=O)c1sc(NC(=O)c2cccc(S(=O)(=O)N3CCc4ccccc43)c2)c(C#N)c1C	KB-3-1 tox 21µM, HT1080 IDH1KD tx inconclusive, HT1080-NT tox inconclusive
O=S(=O)(/C(=C\c1ccc(C(F)(F)F)cc1)c1nc2ccccc2[nH]1)c1ccccc1	KB-3-1 tox 2.6µM, HT1080 IDH1KD tx 1.5µM, IL1B secr inh -96, HT1080-NT tox 1.8µM, KB-V1 cytotox inconclusive
Cc1cc(Nc2cccc(Cl)c2)nc2ccc(NC(=O)c3ccc(F)cc3Cl)cc12	none (no result: HT1080 IDH1KD tx, IL1B secr inh, HT1080-NT tox)
CC1(Oc2cccc(Cl)c2)CCN(Cc2ccc(OC(F)(F)F)cc2)C1 (stereo not drawn)	HT1080-NT tox inconclusive
Fc1ccc(Nc2ncnc3sccc23)cc1	none
O=C(Cn1c(=O)c(=O)n(Cc2ccccc2)c2ccc(Cl)cc21)Nc1cccc(F)c1	KB-V1 cytotox 13µM
c1ccc(-c2csc(NC3=NCCCCC3)n2)cc1	none
Cc1cc(O)cc2c1C1CCC3(C)C(O)CCC3C1C=C2 (stereo not drawn)	KB-3-1 tox inconclusive, HT1080 IDH1KD tx 18µM, HT1080-NT tox inconclusive, KB-V1 cytotox inconclusive
Brc1ccc(-c2nn3c(-c4ccco4)nnc3s2)o1	KB-3-1 tox inconclusive, IL1B secr inh inconclusive, KB-V1 cytotox 16µM
Clc1ccc(-c2csc3ncnc(Sc4nnnn4-c4ccccc4)c23)cc1	KB-3-1 tox inconclusive (no result: HT1080 IDH1KD tx, IL1B secr inh, HT1080-NT tox)
Cc1cccc(Nc2nnc(SCC(=O)NC3CCCc4ccccc43)s2)c1 (stereo not drawn)	KB-3-1 tox inconclusive, HT1080 IDH1KD tx inconclusive, IL1B secr inh -55, KB-V1 cytotox inconclusive
CC(=O)NC1=NN(C(C)=O)C(C)(c2cccnc2)S1 (stereo not drawn)	HT1080 IDH1KD tx inconclusive
COc1cccc(C(O)c2nc(/C=C/c3ccc(C(F)(F)F)cc3)cs2)c1 (stereo not drawn)	KB-3-1 tox inconclusive, HT1080 IDH1KD tx inconclusive, HT1080-NT tox inconclusive, KB-V1 cytotox inconclusive
C=CCN(CC=C)c1cnn(-c2nc3ccccc3[nH]2)c(=O)c1Cl	IL1B secr inh inconclusive, KB-V1 cytotox 4.11µM
Cn1c(=O)cc(SCC(=O)N2CCN(c3ccc(F)cc3)CC2)c2ccc(Cl)cc21	none (no result: HT1080 IDH1KD tx, IL1B secr inh, HT1080-NT tox)
Cc1cc(OCCN2CCC(Cc3ccccc3)CC2)ccc1[N+](=O)[O-]	HT1080 IDH1KD tx inconclusive, IL1B secr inh -74.2, HT1080-NT tox inconclusive
Cc1cccc(NC(=O)COc2coc(CN3CCN(c4ccccc4)CC3)cc2=O)c1C	none
CC(C)CN(C(=O)COC(=O)c1ccc2c(c1)OCO2)c1c(N)n(Cc2ccccc2)c(=O)[nH]c1=O	IL1B secr inh -55
C=CCSc1nnc(NC(=O)C2CC(=O)N(Cc3ccc(C)cc3)C2)s1 (stereo not drawn)	none
Cc1cc(C(=O)CSc2nnc(-c3ccc(F)cc3)o2)c(C)n1CC1CCCO1 (stereo not drawn)	KB-V1 cytotox inconclusive
O=C(CCOc1ccccc1)N1CCN(c2ccc(O)cc2)CC1	KB-3-1 tox inconclusive, HT1080 IDH1KD tx 4.61µM, HT1080-NT tox 1.46µM
CCOC(=O)CSc1nc2c(sc(=S)n2-c2ccccc2OC)c(=O)n1Cc1ccco1	KB-V1 cytotox 9.2µM
COc1ccc(CNc2ccc(C)c(C)c2)cc1	none
COc1cc(/C=C2\SC(=Nc3ccccc3OC)NC2=O)ccc1O	KB-3-1 tox 18.4µM, HT1080 IDH1KD tx 7.31µM, IL1B secr inh -60.1, HT1080-NT tox 4.11µM, KB-V1 cytotox inconclusive
CCOC(=O)N1CCN=C1SCc1ccc(C(F)(F)F)cc1	IL1B secr inh -82, KB-V1 cytotox inconclusive
Cc1cccc(OCCN2C(=O)C(=O)c3cccc(C)c32)c1	IL1B secr inh inconclusive
COc1ccccc1NC(=O)CSc1ncc2c(n1)-c1cc(Cl)ccc1N(Cc1ccccc1)S2(=O)=O	none (no result: HT1080 IDH1KD tx, IL1B secr inh, HT1080-NT tox)
COc1ccc(OC)c(CNc2ccc([N+](=O)[O-])cc2C)c1	IL1B secr inh -69, KB-V1 cytotox inconclusive
COc1ccccc1CN(Cc1nc2ccccc2c(=O)[nH]1)C(=O)Nc1ccccc1C	HT1080 IDH1KD tx 11µM, HT1080-NT tox inconclusive
Clc1ccccc1CSc1nc2ccncc2[nH]1	none
CC(OC(=O)Cc1ccc(Cl)cc1)C(=O)NCCC1=CCCCC1 (stereo not drawn)	none
O=S(=O)(NCCc1ccncc1)c1ccc(S(=O)(=O)N2CCCCCC2)cc1	KB-V1 cytotox 18µM
CCCCn1c(CN2CCN(C(=O)OCC)CC2)nc2c1c(=O)n(C)c(=O)n2C	KB-3-1 tox inconclusive, KB-V1 cytotox 13µM
O=C(Nc1cccc2[nH]c([C@H]3C[C@H](O)[C@@H](CO)O3)nc12)NC(c1ccccc1)c1ccccc1	none
N=c1c2c(n(Cc3ccc(Br)cc3)c3c1CCC3)CCCC2	KB-3-1 tox 0.651µM, HT1080 IDH1KD tx 18.4µM, IL1B secr inh -81.1, HT1080-NT tox 20.6µM
COc1ccc(CN2CN=C(Nc3nc4ccccc4s3)NC2)cc1	KB-V1 cytotox 4.6µM
COc1cccc(N=c2oc3cc(O)ccc3cc2C(=O)NCC2CCCO2)c1 (stereo not drawn)	IL1B secr inh -87
N#Cc1ccccc1NC(=O)COC(=O)CN1C(=O)C2CCCCC2C1=O (stereo not drawn)	KB-3-1 tox inconclusive, KB-V1 cytotox inconclusive
Cc1cc(OCC(O)CNC(C)c2ccccc2)ccc1C(C)C (stereo not drawn)	KB-3-1 tox inconclusive, HT1080 IDH1KD tx 18.4µM, IL1B secr inh -90.5, HT1080-NT tox 23.1µM, KB-V1 cytotox 16.4µM
CCOC(=O)N1CCN(C(=O)C(=O)Nc2sc3c(c2C(=O)O)CC(C)(C)OC3)CC1	none
CC1(C(=O)NS(=O)(=O)c2cccc(C#N)c2)CCN1C(=O)CC1CCCCC1 (stereo not drawn)	none
CCOC(=O)CNc1nc(C(C)(C)C)nc2c1nnn2Cc1ccccc1Cl	KB-3-1 tox inconclusive, KB-V1 cytotox 5.8µM
COC(=O)[C@]12CCCCC=C1N(Cc1cccc3ccccc13)C(=O)[C@H](CC(=O)NCCc1ccccc1OC)C2	KB-3-1 tox inconclusive, HT1080-NT tox inconclusive, KB-V1 cytotox inconclusive
CC(=O)c1ccc(Nc2nc(NCCO)nc(OC(C(F)(F)F)C(F)(F)F)n2)cc1	none
CN(C)C(CNC(=O)c1cc(S(=O)(=O)N(C)c2ccc(F)cc2)ccc1Cl)c1cccs1 (stereo not drawn)	KB-3-1 tox inconclusive, KB-V1 cytotox 4.11µM
COC(=O)Cc1c[nH]c2cccc(OCC(O)CN(Cc3ccccc3)C(C)C)c12 (stereo not drawn)	KB-V1 cytotox inconclusive
Cc1cccc(CS(=O)(=O)c2nnc([C@H](Cc3ccccc3)NC(=O)OC(C)(C)C)o2)c1	KB-3-1 tox inconclusive, HT1080 IDH1KD tx 2.82µM, IL1B secr inh inconclusive, HT1080-NT tox 5.01µM, KB-V1 cytotox inconclusive
CSc1cccc(NC(=O)CN2C(=O)COc3ccc(Cl)cc32)c1	KB-V1 cytotox inconclusive (no result: HT1080 IDH1KD tx, IL1B secr inh, HT1080-NT tox)
CC(C)(C)C(=O)Nc1ccc(/C=C/C(=O)c2ccco2)cc1	HT1080 IDH1KD tx 23.1µM, IL1B secr inh -102.0, HT1080-NT tox inconclusive
COc1ccc(NC(=O)O[C@@H](C)[C@@H]2CN3CCc4c([nH]c5ccc(-c6ccc(OC)cc6)cc45)[C@@H]3C[C@@H]2N(C)C(=O)Nc2ccc(OC)cc2)cc1	none
COC(=O)N1CC(c2ccccc2)CC1=O (stereo not drawn)	none
Cc1cccc(N2CCN(C(=O)C34CC5CC(CC(C5)C3)C4)CC2)c1C	none
Cc1ccc(S(=O)(=O)OCCC2=CC(=O)CCN2Cc2ccccc2)cc1	none
CCc1ccc(C(c2c(C)nn(-c3ccccc3)c2N)c2c(C)nn(-c3ccccc3)c2N)cc1	IL1B secr inh -67
